# Inconclusive results are not listed. Activity calls are given as the source filed them. Calls follow the shape of the dose curve; as a rule, active = well fitted activation curve with a large enough effect in the signal ratio in the repeat runs (not every such curve was filed as active); inconclusive = weak or mixed curves, or effect the other way; inactive = flat fitted curve, though single readings scatter; the % refers to the signal ratio.
# Biological target: Bile acid receptor (Homo sapiens) (UniProt Q96RI1)
# Assay: qHTS assay to identify small molecule agonists of the farnesoid-X-receptor (FXR) signaling pathway (AID 743220)
# Conditions: HEK293T FXR-UAS-bla, beta-lactamase FRET ratio, 16 h; series mostly up to 62.6 µM; activation: at the top concentration
# Description: National Center for Advancing Translational Sciences [NCATS]
# NIH Chemical Genomics Center [NCGC]
# U.S. Environmental Protection Agency [EPA]
# National Institutes of Environmental Health Sciences [NIEHS]
# National Toxicology Program [NTP]
# U.S. Food and Drug Administration [FDA]
# The farnesoid-X-receptor (FXR), a nuclear hormone receptor, is highly expressed in liver, intestine, kidney and adrenal cortex. Natural ligands of FXR are the bile acids (Cholic acid, Chenodeoxy cholic acid etc). FXR is an important regulator of diverse metabolic pathways, including the bile acid homeostasis, lipid and glucose metabolisms. FXR regulates the expression of target genes by binding either as a monomer or as a heterodimer with the retinoid X receptor (RXR). Numerous studies have reported that FXR exerts protective function during cholestasis, diabetes, liver regeneration, and cancer. To identify compounds that activate FXR signaling, GeneBLAzer FXR-UAS-bla HEK 293T cell line (Invitrogen, Carlsbad, CA) containing a beta-lactamase reporter gene under the control of a UAS response element was used to screen the Tox21 10K compound library.
# Tox21 Assay Protocol Summary:
# FXR-bla cells were dispensed at 5000 cells/5uL/well in 1536-well black wall/clear bottom plates using a Multidrop Combi (Thermo Fisher Scientific, Waltham, MA) dispenser. After the assay plates were incubated at 37C and 5% CO2 for 5 h, 23 nL of compounds dissolved in DMSO, positive controls or DMSO only was transferred to the assay plate by a Pintool station (Kalypsys, San Diego, CA). The assay plates were incubated at 37C for 16 h. After 1 uL of LiveBLAzerTM B/G FRET substrate was added using a Bioraptr Flying Reagent Dispenser (FRD) workstation (Beckman Coulter, Indianapolis, IN), the plates were incubated at room temperature for 2 h, and fluorescence intensity was measured by an Envision plate reader (PerkinElmer, Shelton, CT).
# % is scaled to controls: 0 for no effect and ±100 for the full control effect.
# Chain of Bile acid receptor (Homo sapiens) (Q96RI1 whole entry, looked up): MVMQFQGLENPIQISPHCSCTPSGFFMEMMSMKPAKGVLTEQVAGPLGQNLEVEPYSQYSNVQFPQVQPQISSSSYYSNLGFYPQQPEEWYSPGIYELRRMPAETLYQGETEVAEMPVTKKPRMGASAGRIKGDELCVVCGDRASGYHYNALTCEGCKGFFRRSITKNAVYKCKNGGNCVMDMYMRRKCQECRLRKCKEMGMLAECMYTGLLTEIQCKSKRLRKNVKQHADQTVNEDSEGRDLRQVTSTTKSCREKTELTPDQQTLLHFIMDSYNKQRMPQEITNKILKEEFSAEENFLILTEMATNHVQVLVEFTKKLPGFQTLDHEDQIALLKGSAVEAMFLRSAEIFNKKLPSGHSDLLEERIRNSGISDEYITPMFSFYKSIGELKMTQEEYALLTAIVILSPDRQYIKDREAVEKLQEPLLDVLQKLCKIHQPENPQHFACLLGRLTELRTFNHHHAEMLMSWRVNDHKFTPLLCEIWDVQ
row,Structure (SMILES),activation
1,CN1C(=S)CN=C(c2ccccc2)c2cc(Cl)ccc21,4.77% (inactive)
2,CCSC(=O)N(CC)C1CCCCC1,-1.57% (inactive)
3,CCC#N,-1.65% [at 81.1 µM] (inactive)
4,OCCBr,-1.12% (inactive)
5,Nc1n[nH]c(N)n1,2.13% [at 81.1 µM] (inactive)
6,CC(N)=S,-0.185% (inactive)
7,O=C(CCN1CC1)OCC(CO)(COC(=O)CCN1CC1)COC(=O)CCN1CC1,0.214% (inactive)
8,CCC(=O)c1ccccc1,-0.883% (inactive)
9,O=[N+]([O-])c1cccc2cccnc12,1.74% [at 81.1 µM] (inactive)
10,CN/C(=N\[N+](=O)[O-])NCC1CCOC1 (stereo not given),3.47% (inactive)
11,C[C@]12CC[C@H]3[C@@H](CCC4=CC(=O)CC[C@@]43C)[C@@H]1CC[C@@H]2C(=O)O,-1.75% (inactive)
12,CNC(=O)N(C)c1nc2ccccc2s1,0.522% (inactive)
13,ClCC(Cl)(Cl)Cl,-0.302% [at 81.1 µM] (inactive)
14,CNC(=O)Oc1c(C(C)(C)C)cc(C)cc1C(C)(C)C,-2.01% (inactive)
15,COC(=O)C(c1ccccc1)C1CCCCN1 (stereo not given),0.575% (inactive)
16,CC(CC(C#N)(c1ccccc1)c1ccccc1)N(C)C (stereo not given),-4.01% [at 81.1 µM] (inactive)
17,CCNc1nc(NC(C)C)nc(OC)n1,0.871% (inactive)
18,Clc1cccc(N2CCNCC2)c1,0.161% (inactive)
19,N#CC(Cl)(Cl)Cl,-0.802% (inactive)
20,CCOP(=S)(OCC)SCSc1ccc(Cl)cc1,-3.15% (inactive)

row,Structure (SMILES),activation
1,COc1cc(OC)nc(Oc2cccc(Oc3nc(OC)cc(OC)n3)c2C(=O)O)n1,0.279% (inactive)
2,N#CC(CCc1ccc(Cl)cc1)(Cn1cncn1)c1ccccc1 (stereo not given),0.506% (inactive)
3,CCOC(=O)CP(=O)(OCC)OCC,-0.328% (inactive)
4,N#CCBr,-0.108% [at 81.1 µM] (inactive)
5,COc1cc(OC)nc(NC(=O)NS(=O)(=O)c2ncccc2OCC(F)(F)F)n1,0.725% (inactive)
6,O=C1OC(=O)C2C1C1(Cl)C(Cl)=C(Cl)C2(Cl)C1(Cl)Cl (stereo not given),1.37% [at 81.1 µM] (inactive)
7,O=[N+]([O-])c1cccc(O)c1,-1.72% [at 81.1 µM] (inactive)
8,CN(C)CCc1ccc(O)cc1,-1.54% (inactive)
9,O=NN1CCN(N=O)CC1,2.48% (inactive)
10,CCCSC(=O)Cl,3.63% [at 81.1 µM] (inactive)
11,CCCCOP(=O)(O)OCCCC,-1.65% (inactive)
12,O=[N+]([O-])c1cc(Cl)c(Cl)c(Cl)c1,-1.69% (inactive)
13,O=C(O)c1cccc(Cl)c1,0.924% (inactive)
14,C(CCOCC1CO1)COCC1CO1 (stereo not given),0.294% (inactive)
15,Nc1c(Br)cc([N+](=O)[O-])cc1[N+](=O)[O-],0.296% [at 81.1 µM] (inactive)
16,CCS(=O)(=O)C(C)(C)S(=O)(=O)CC,3.4% (inactive)
17,O=S(=O)(O)C(F)(F)C(F)(F)C(F)(F)C(F)(F)C(F)(F)C(F)(F)F,-0.214% (inactive)
18,C=CC1CC=CCC1 (stereo not given),0.837% (inactive)
19,O=C1OC(c2ccc(O)c(S(=O)(=O)O)c2)(c2ccc(O)c(S(=O)(=O)O)c2)c2c(Br)c(Br)c(Br)c(Br)c21,0% (inactive)
20,CC1(C)COP(Oc2ccccc2)OC1,0.698% (inactive)

# From PubChem BioAssay (Tox21)
